# Assays:
# [1] = biological target: Sphingosine kinase 1 (Homo sapiens) (UniProt Q9NYA1); conditions: at 1 µM;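 further: mean SPHK1 inhibition value reported from the GSK PKIS kinase panel screen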
# [2] = biological target: T1, Sphingosine kinase 2 (Homo sapiens) (UniProt Q9NRA0); conditions: at 0.1 µM
# T1 sequence (whole entry): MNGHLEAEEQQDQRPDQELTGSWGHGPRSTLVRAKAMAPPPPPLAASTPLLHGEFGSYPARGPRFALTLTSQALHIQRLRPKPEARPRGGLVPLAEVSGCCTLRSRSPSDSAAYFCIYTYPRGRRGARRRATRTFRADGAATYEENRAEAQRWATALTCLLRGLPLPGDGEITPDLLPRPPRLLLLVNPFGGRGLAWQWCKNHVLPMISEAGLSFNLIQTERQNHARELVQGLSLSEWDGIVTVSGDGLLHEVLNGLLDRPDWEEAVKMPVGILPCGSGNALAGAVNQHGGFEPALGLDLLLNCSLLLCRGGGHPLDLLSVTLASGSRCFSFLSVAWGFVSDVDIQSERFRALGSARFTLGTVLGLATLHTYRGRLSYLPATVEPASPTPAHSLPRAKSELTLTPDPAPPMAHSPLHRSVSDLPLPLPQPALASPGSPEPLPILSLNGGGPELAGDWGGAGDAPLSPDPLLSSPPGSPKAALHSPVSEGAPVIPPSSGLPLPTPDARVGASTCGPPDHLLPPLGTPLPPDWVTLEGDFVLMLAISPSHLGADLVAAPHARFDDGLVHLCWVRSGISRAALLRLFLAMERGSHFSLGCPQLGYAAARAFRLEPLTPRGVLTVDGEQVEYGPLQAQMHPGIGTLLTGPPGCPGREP
# [3] = biological target: T1, Sphingosine kinase 2 (Homo sapiens); conditions: at 1 µM
# [4] = biological target: Casein kinase II subunit alpha (Homo sapiens) (UniProt P68400); conditions: at 0.1 µM
# Casein kinase II subunit alpha (Homo sapiens), sequence (P68400 whole entry, looked up): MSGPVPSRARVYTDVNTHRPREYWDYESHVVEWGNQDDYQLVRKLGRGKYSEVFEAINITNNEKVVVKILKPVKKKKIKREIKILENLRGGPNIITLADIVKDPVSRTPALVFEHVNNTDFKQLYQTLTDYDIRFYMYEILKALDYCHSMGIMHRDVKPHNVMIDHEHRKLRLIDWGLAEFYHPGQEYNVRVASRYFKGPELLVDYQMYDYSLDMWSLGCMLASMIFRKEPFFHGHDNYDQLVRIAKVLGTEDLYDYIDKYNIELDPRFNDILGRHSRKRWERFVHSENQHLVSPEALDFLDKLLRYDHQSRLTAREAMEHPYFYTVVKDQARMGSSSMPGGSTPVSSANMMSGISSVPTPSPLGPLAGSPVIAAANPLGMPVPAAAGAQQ
# [5] = biological target: Casein kinase II subunit alpha (Homo sapiens) (UniProt P68400); conditions: at 1 µM
# [6] = biological target: T2, Inhibitor of nuclear factor kappa-B kinase subunit alpha (Homo sapiens) (UniProt O15111); conditions: at 0.1 µM
# T2 sequence (whole entry): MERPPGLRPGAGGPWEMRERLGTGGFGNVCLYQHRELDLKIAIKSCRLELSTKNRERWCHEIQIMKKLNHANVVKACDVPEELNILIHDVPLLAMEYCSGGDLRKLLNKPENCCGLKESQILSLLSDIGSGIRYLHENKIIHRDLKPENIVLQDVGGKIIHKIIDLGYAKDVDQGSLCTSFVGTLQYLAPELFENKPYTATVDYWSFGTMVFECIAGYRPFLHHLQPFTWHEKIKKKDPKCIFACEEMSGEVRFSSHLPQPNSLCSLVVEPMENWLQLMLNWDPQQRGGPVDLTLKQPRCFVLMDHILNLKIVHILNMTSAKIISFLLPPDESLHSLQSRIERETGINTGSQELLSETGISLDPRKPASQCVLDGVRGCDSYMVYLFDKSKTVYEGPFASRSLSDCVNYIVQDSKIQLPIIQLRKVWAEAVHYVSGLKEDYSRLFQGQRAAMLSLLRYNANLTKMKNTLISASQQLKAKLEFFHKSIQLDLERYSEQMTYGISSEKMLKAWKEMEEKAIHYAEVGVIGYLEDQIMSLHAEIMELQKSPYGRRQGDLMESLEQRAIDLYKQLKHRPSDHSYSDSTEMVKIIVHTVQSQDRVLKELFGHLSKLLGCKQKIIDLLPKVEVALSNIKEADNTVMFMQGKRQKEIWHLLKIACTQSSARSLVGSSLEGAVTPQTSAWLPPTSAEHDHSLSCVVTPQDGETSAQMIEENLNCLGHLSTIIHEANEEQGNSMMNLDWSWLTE
# [7] = biological target: T2, Inhibitor of nuclear factor kappa-B kinase subunit alpha (Homo sapiens); conditions: at 1 µM
# [8] = biological target: T3, Inhibitor of nuclear factor kappa-B kinase subunit beta (Homo sapiens) (UniProt O14920); conditions: at 0.1 µM
# T3 sequence (whole entry): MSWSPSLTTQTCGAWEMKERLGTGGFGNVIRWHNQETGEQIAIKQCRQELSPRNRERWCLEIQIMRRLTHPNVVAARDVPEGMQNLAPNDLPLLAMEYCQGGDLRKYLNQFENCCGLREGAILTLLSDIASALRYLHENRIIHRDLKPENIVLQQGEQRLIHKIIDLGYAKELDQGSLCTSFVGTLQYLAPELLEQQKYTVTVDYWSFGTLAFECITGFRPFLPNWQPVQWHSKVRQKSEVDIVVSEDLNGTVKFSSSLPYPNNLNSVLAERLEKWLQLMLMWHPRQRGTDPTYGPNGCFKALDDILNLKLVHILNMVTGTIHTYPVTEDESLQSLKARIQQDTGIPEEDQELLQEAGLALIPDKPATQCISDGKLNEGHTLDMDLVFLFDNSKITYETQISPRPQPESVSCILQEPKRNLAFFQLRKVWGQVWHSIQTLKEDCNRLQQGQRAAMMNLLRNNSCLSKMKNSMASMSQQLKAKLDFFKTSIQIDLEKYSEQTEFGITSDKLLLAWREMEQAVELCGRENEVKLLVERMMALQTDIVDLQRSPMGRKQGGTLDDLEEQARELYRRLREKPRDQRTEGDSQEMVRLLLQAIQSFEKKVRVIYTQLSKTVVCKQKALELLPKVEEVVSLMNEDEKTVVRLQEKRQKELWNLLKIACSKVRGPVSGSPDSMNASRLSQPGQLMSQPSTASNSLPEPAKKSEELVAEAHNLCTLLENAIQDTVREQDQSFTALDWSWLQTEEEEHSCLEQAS
# [9] = biological target: T3, Inhibitor of nuclear factor kappa-B kinase subunit beta (Homo sapiens); conditions: at 1 µM
# [10] = biological target: T4, Inhibitor of nuclear factor kappa-B kinase subunit epsilon (Homo sapiens) (UniProt Q14164); conditions: at 0.1 µM
# T4 sequence (whole entry): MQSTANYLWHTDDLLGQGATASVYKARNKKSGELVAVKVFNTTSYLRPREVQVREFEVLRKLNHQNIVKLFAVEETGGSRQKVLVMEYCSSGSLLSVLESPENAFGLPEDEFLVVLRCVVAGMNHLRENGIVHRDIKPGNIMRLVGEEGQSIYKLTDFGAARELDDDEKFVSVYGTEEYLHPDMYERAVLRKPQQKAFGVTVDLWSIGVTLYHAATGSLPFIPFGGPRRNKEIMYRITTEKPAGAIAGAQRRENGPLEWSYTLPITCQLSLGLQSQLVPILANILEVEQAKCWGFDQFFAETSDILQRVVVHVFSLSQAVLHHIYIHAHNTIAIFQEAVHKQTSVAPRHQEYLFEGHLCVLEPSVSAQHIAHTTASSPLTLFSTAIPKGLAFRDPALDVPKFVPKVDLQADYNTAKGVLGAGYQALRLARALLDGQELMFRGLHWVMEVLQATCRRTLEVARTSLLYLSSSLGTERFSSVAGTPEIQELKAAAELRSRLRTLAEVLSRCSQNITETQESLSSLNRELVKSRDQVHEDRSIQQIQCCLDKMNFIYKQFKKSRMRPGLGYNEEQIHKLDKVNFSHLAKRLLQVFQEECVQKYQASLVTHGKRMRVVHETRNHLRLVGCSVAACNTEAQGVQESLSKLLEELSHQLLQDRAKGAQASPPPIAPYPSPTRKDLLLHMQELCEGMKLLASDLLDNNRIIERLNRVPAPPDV
# [11] = biological target: T4, Inhibitor of nuclear factor kappa-B kinase subunit epsilon (Homo sapiens); conditions: at 1 µM
# [12] = biological target: T5, Serine/threonine-protein kinase Nek1 (Homo sapiens) (UniProt Q96PY6); conditions: at 0.1 µM
# T5 sequence (whole entry): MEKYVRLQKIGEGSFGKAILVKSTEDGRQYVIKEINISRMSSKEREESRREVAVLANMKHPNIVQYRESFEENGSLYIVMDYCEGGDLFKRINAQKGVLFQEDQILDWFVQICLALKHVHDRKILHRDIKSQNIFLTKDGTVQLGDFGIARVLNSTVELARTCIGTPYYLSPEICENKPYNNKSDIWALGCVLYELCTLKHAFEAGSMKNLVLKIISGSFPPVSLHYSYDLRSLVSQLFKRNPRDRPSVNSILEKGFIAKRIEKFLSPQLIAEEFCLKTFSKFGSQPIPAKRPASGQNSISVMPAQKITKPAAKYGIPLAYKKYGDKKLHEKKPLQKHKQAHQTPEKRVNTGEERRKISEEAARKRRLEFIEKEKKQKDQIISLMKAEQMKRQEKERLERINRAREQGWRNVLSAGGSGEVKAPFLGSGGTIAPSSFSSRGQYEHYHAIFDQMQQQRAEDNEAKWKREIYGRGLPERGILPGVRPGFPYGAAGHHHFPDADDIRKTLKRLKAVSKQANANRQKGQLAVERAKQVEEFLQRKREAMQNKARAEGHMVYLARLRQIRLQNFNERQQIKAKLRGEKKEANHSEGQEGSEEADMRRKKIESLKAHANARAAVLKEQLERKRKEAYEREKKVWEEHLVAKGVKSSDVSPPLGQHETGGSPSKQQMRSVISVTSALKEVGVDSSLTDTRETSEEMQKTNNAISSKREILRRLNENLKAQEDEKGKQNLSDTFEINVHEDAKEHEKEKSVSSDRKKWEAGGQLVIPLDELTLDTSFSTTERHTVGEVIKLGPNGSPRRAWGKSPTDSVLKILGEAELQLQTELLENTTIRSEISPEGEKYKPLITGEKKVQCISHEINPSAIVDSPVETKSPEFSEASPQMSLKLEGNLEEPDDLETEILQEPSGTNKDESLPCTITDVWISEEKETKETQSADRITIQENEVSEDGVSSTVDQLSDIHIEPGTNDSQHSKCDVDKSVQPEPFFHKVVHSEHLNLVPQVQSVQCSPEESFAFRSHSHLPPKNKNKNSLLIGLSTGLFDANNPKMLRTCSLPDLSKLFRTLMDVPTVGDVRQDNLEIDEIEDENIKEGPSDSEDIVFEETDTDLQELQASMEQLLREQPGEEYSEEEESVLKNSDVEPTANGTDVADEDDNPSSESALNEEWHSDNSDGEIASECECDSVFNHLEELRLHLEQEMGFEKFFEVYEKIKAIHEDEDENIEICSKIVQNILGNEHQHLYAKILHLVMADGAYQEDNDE
# [13] = biological target: T5, Serine/threonine-protein kinase Nek1 (Homo sapiens); conditions: at 1 µM
# [14] = biological target: T6, Serine/threonine-protein kinase Nek2 (Homo sapiens) (UniProt P51955); conditions: at 0.1 µM
# T6 sequence (whole entry): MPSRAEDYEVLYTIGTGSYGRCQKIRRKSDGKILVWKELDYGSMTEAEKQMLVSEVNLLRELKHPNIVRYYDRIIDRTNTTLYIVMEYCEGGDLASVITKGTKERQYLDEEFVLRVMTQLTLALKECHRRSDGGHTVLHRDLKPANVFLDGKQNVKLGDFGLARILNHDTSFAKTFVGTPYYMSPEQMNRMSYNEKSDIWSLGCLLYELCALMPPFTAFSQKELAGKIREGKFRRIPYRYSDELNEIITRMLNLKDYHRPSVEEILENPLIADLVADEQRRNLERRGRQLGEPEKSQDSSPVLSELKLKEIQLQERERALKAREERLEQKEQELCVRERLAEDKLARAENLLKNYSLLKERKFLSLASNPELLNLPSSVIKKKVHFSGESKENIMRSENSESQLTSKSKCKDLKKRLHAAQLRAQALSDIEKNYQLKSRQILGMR
# [15] = biological target: T6, Serine/threonine-protein kinase Nek2 (Homo sapiens); conditions: at 1 µM
# [16] = biological target: Serine/threonine-protein kinase Nek6 (Homo sapiens) (UniProt Q9HC98); conditions: at 0.1 µM
# Serine/threonine-protein kinase Nek6 (Homo sapiens), sequence (Q9HC98 whole entry): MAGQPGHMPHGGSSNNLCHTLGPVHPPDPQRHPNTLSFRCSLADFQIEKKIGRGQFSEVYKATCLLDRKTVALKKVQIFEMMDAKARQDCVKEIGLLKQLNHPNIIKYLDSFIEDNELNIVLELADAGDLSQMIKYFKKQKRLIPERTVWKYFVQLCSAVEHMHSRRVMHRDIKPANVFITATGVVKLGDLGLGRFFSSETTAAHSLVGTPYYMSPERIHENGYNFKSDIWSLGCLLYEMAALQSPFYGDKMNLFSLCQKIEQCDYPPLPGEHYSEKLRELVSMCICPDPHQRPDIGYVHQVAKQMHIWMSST
# [17] = biological target: Serine/threonine-protein kinase Nek6 (Homo sapiens) (UniProt Q9HC98); conditions: at 1 µM
# [18] = biological target: Serine/threonine-protein kinase Nek7 (Homo sapiens) (UniProt Q8TDX7); conditions: at 0.1 µM
# Serine/threonine-protein kinase Nek7 (Homo sapiens), sequence (Q8TDX7 whole entry, looked up): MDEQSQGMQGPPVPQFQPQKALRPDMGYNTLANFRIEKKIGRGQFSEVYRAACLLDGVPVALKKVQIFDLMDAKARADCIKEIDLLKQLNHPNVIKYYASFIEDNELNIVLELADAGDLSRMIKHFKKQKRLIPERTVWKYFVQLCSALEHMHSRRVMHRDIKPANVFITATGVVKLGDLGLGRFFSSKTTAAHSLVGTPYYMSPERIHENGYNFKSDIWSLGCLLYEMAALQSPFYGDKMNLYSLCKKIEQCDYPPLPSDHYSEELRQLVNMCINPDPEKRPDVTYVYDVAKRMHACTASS
# [19] = biological target: Serine/threonine-protein kinase Nek7 (Homo sapiens) (UniProt Q8TDX7); conditions: at 1 µM
# [20] = biological target: T7, Serine/threonine-protein kinase Nek9 (Homo sapiens) (UniProt Q8TD19); conditions: at 0.1 µM;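 further: reported value is the mean percent inhibition of NEK9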
# T7 sequence (whole entry): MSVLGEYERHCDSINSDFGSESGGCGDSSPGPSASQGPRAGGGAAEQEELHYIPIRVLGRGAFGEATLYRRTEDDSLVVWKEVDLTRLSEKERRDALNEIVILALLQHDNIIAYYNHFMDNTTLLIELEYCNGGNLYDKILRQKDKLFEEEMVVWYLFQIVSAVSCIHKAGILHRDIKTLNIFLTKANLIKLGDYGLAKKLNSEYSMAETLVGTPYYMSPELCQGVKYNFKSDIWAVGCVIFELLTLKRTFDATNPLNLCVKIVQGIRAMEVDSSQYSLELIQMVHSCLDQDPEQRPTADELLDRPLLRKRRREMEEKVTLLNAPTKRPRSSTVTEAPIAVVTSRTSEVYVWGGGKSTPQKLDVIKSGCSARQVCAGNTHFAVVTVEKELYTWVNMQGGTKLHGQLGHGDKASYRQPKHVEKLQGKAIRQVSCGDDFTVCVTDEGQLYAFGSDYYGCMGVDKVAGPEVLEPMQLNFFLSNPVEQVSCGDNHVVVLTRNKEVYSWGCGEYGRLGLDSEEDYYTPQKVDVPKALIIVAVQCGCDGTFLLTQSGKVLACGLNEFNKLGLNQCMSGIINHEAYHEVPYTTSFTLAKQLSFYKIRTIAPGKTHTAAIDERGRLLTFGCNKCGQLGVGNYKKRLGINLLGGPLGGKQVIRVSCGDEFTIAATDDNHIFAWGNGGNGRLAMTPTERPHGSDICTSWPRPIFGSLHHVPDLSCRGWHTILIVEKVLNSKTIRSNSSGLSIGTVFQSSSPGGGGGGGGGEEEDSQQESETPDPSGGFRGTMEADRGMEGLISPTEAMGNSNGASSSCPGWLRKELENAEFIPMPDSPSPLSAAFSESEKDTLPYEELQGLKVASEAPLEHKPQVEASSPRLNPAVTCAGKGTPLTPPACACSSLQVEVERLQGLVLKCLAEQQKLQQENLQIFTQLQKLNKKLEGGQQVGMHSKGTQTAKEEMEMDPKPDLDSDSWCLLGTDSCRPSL
# Sphingosine kinase 1 (Homo sapiens), sequence (Q9NYA1 whole entry): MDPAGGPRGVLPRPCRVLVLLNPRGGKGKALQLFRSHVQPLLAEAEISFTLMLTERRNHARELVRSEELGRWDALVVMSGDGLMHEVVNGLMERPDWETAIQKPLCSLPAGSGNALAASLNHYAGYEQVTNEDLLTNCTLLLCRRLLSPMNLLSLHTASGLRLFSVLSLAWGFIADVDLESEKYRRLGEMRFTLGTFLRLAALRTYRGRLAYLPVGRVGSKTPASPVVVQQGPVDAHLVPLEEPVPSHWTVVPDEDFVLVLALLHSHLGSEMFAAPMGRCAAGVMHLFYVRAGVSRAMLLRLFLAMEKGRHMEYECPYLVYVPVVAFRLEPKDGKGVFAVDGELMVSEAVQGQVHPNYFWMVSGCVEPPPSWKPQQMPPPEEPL
compound,measurement,setting,value
N#Cc1cccc(Nc2nccc(-c3cnn4ncccc34)n2)c1,inhibition,[1],-1.39%
same,inhibition,[2],0%
same,inhibition,[3],-6.48%
same,inhibition,[4],20.4%
same,inhibition,[5],63.9%
same,inhibition,[6],9.53%
same,inhibition,[7],31%
same,inhibition,[8],7.83%
same,inhibition,[9],20.5%
same,inhibition,[10],7.68%
same,inhibition,[11],27.9%
same,inhibition,[12],2.07%
same,inhibition,[13],10.9%
same,inhibition,[14],1.93%
same,inhibition,[15],6.24%
same,inhibition,[16],3.54%
same,inhibition,[17],5.8%
same,inhibition,[18],-4.91%
same,inhibition,[19],4.18%
same,inhibition,[20],7%
